Assay [1] is described as follows: qHTS assay to identify small molecule agonists of the RXR signaling pathway - cell viability counter screen (AID 1159529).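 Further: HEK 293T cells carrying an RXR-alpha UAS beta-lactamase reporter; nearly all actives have a fitted effect of over 50% in size.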 Summed up:
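Same-well viability check after the LiveBLAzer FRET read: CellTiter-Glo added, luminescence measured after 30 min at room temperature. Reporter HEK 293T cells had been treated with compounds for 16 hr following a 5 hr preincubation.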

Assay [2] can be described thus: qHTS assay to identify small molecule antagonists of the retinoid acid receptor (RAR) signaling pathway - cell viability counter screen (AID 1159551). Further: nearly all actives have a fitted effect of over 35% in size. The method, boiled down:
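Cells (C3RL4) are plated, incubated overnight, dosed with compound in DMSO, then given retinol at 1 uM final. After 6 h at 37 C, CellTiter-Glo is added and luminescence read following 30 min at room temperature.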
(Quantitative high-throughput screening tests each substance at several concentrations.)

Assay [3] in a line: qHTS assay to identify small molecule antagonists of the retinoic acid receptor (RAR) signaling pathway (AID 1159552; further: nearly all actives have a fitted effect of over 50% in size; further: potency means the concentration at half of the fitted maximal effect). Summed up: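 Readout: luciferase luminescence, 30 min post-reagent at RT. Setup: C3RL4 RARE reporter cells, compounds plus retinol 1 uM final, 6 hr incubation at 37 C and 5% CO2.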
Assay [4] can be described thus: qHTS assay to identify small molecule antagonists of the estrogen related receptor (ERR) signaling pathway - cell viability counter screen (AID 1224818). Summed up: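 ERR cells, 2,000/well; 6 h settle at 37 C/5% CO2; compound pin transfer (DMSO); 17.5 h at 37 C; CellTiter-Fluor, 30 min, fluorescence read.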
Assay [5] in a line: qHTS assay to identify small molecule antagonists of the estrogen related receptor (ERR) signaling pathway (AID 1224819;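 further: luminescence from an ERR-driven luciferase reporter measured with One-Glo reagent; nearly all actives have a fitted effect of over 50% in size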). Summed up:
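qHTS in ERR cells, 2,000/well, 1536 format. Cpd (DMSO) added after 6 h settle, 18 h 37 C. One-Glo luminescence, 30 min RT.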

Assay [6] in a line: qHTS assay to identify small molecule agonists of the estrogen related receptor (ERR) signaling pathway (AID 1224820). The method, boiled down: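 Luminescence readout (One-Glo, 30 min RT) from NTP-supplied ERR cell line exposed to compounds for 18 h at 37 C. Cells seeded 2,000 per well and pre-incubated 6 h before pin-tool compound transfer.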
Assay [7] relates to estrogen-related receptor alpha (ERRalpha) with PGC-1alpha coactivator, human. Briefly: qHTS assay to identify small molecule antagonists of the estrogen related receptor signaling pathway with the pleiotropic PPARgamma coactivator (PGC) (AID 1224821; calls by dose curve;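 further: lower luminescence signal means antagonism of PGC/ERR signalling; nearly all actives have a fitted effect of over 50% in size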). Summed up: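 PGC/ERR reporter cells; 6 h pre-incubation 37 C/5% CO2; pin-tool compound in DMSO, 18 h 37 C; One-Glo added, 30 min RT; luminescence read. qHTS antagonist mode.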

The nature of assay [8]: qHTS assay to identify small molecule antagonists of the estrogen related receptor signaling pathway with the pleiotropic PPARgamma coactivator (PGC) cell viability counter screen (AID 1224822). Summed up:
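Multiplexed viability counter screen run in PGC/ERR cells treated with compounds for 17.5 h at 37 C; live-cell protease signal measured by CellTiter-Fluor fluorescence.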

Assay [9] in a line: qHTS assay to identify small molecule agonists of the estrogen related receptor signaling pathway with the pleiotropic PPARgamma coactivator (PGC) (AID 1224823). The method, boiled down: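 Luminescence readout (One-Glo, 30 min RT) from PGC/ERR cell line treated 18 h at 37 C with pin-tool-delivered DMSO compound solutions; cells plated 6 h before dosing. Quantitative HTS format.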

Assay [10] is described as follows: qHTS assay to identify small molecule antagonists of the estrogen related receptor (ERR) signaling pathway from Tox21 library - cell viability counter screen (AID 1224834). Further: nearly all actives have a fitted effect of over 30% in size. Further: potency means the concentration at half of the fitted maximal effect. The method, boiled down: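 ERR cells, 2,000/well; 6 h settle at 37 C/5% CO2; pin-tool compound transfer in DMSO; 17.5 h at 37 C; CellTiter-Fluor, 30 min; fluorescence intensity.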
Assay [11] deals with Luciferin 4-monooxygenase (Photinus pyralis) (UniProt P08659). Briefly: qHTS assay to identify small molecule inhibitors of firefly luciferase (AID 1224835). Further: nearly all actives have a fitted effect of over 25% in size. Further: potency means the concentration at half of the fitted maximal effect. Summed up: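 Quantitative HTS format; KM concentrations of both substrates. Purified P. pyralis FLuc activity quantified from luminescence images.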
Chain of Luciferin 4-monooxygenase (Photinus pyralis) (P08659 whole entry, looked up): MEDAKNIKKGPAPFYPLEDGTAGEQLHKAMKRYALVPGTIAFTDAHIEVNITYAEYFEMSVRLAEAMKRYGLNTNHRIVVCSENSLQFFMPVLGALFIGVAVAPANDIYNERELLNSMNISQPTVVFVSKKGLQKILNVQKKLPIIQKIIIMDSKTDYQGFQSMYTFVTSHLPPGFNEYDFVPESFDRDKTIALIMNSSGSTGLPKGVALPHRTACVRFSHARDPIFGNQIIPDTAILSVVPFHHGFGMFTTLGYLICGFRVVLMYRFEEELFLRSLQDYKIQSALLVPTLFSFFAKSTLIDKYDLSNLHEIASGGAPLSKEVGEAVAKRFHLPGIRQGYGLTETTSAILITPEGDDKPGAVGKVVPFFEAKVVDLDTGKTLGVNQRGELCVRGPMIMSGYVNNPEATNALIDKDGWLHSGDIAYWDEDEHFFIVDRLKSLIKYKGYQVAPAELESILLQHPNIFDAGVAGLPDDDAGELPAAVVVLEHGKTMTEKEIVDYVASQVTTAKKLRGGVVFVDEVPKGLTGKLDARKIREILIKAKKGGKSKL
Assay [12] is described as follows: qHTS assay to identify small molecule agonists of the constitutive androstane receptor (CAR) signaling pathway - cell viability counter screen (AID 1224836). Further: nearly all actives have a fitted effect of over 45% in size. Further: potency means the concentration at half of the fitted maximal effect. Summed up:
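Compound titrations (15 concentrations) went onto HepG2-CYP2B6-hCAR cells 4 h after seeding, alongside PK11195 at a final 0.75 uM; a 23 h, 37 C/5% CO2 incubation preceded CellTiter-Fluor viability measurement.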

Assay [13] can be described thus: qHTS assay to identify small molecule antagonists of the constitutive androstane receptor (CAR) signaling pathway - cell viability counter screen (AID 1224837). Further: nearly all actives have a fitted effect of over 45% in size. Further: potency means the concentration at half of the fitted maximal effect. The method, boiled down: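 Viability was measured with CellTiter-Fluor in a HepG2 line carrying stably transfected hCAR and a CYP2B6-2.2kb construct. Cells were exposed for 23 hr at 37 C to 15 compound concentrations with 50 nM CITCO as agonist.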

The target of assay [14] is Nuclear receptor subfamily 1 group I member 3 (Homo sapiens) (UniProt Q14994). Briefly: qHTS assay to identify small molecule antagonists of the constitutive androstane receptor (CAR) signaling pathway (AID 1224838).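 Further: HepG2 cells stably expressing hCAR with CYP2B6 luciferase reporter stimulated by CITCO; nearly all actives have a fitted effect of over 40% in size.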 Further: potency means the concentration at half of the fitted maximal effect. The method, boiled down:
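Antagonist mode used CITCO at a final 50 nM to activate CAR in human hepatoma HepG2 cells carrying stable hCAR and a 2.2 kb CYP2B6 promoter-luciferase construct. Compounds were tested at 15 concentrations over 24 h, with luminescence as the end point.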

The target is the same in assay [15]. Put plainly: qHTS assay to identify small molecule agonists of the constitutive androstane receptor (CAR) signaling pathway (AID 1224839). Further: nearly all actives have a fitted effect of over 15% in size. Summed up: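 In this screen, CAR-driven CYP2B6 promoter activity is measured by luminescence in HepG2-CYP2B6-hCAR cells after 24 h with test compounds and 0.75 uM PK11195 (final concentration).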
A short description of assay [16]: qHTS assay to identify small molecule antagonists of the estrogen related receptor signaling pathway with the pleiotropic PPARgamma coactivator (PGC) from Tox21 10K library - cell viability counter screen (AID 1224840; active means well fitted cell-killing curve with a large enough effect in the repeat runs, not every such curve was filed as active; further: nearly all actives have a fitted effect of over 40% in size; further: potency means the concentration at half of the fitted maximal effect). Summed up:
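Multiplexed viability counter screen in the PGC/ERR cell line: cells treated with DMSO-dissolved compounds for 17.5 hours at 37 C, then viability measured as CellTiter-Fluor fluorescence.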

A short description of assay [17]: qHTS assay to identify small molecule antagonists of the estrogen related receptor signaling pathway with the pleiotropic PPARgamma coactivator (PGC) from Tox21 10K library (AID 1224841; call rule not given here; further: potency means the concentration at half of the fitted maximal effect). The method, boiled down: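 Steps: plate 2,000 PGC/ERR cells per well; incubate 6 h at 37 C with 5% CO2; transfer compounds from DMSO stocks by pin tool; incubate 18 h at 37 C; add One-Glo; measure luminescence 30 min later.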

Assay [18] in a line: qHTS assay to identify small molecule agonists of the estrogen related receptor signaling pathway with the pleiotropic PPARgamma coactivator (PGC) from Tox21 10K library (AID 1224842). Further: nearly all actives have a fitted effect of over 15% in size. The method, boiled down: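 PGC/ERR reporter cells (NTP line) were seeded 2,000 per well, rested 6 h at 37 C/5% CO2, then pin-dosed with compounds in DMSO for 18 h at 37 C; luciferase read by One-Glo luminescence after 30 min at room temperature.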

Assay [19] addresses Thyrotropin receptor (Homo sapiens) (UniProt P16473). Put plainly: qHTS assay to identify small molecule agonists of the thyroid stimulating hormone receptor (TSHR) signaling pathway (AID 1224843; calls by dose curve; further: nearly all actives have a fitted effect of over 45% in size). Summed up:
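Using 15 concentrations per compound in triplicate, cAMP production was monitored in TSHR-HEK293 cells after 30 min compound incubation at RT; HTRF reagents followed, with fluorescence intensity recorded after 1 h.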

Assay [20] can be described thus: qHTS assay to identify small molecule agonists of the retinoic acid receptor (RAR) signaling pathway (AID 1159553). Further: potency means the concentration at half of the fitted maximal effect. The conditions noted are these: C3RL4 RARE luciferase reporter, agonist, 6 h; activation: at 73.3 µM (top of the series) unless noted. The method, boiled down:
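Seed C3RL4 reporter cells at 1,000 per well and incubate overnight at 37 C. Add compounds in DMSO, incubate 6 hr. Add luciferase reagent, wait 30 min at room temperature, read luminescence.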

“And” between values parts separate entries of the source, which are not always exact repeats. Equal values may be shown once. Inconclusive results are not listed. Some structures have more than one record in an assay (separate samples or runs), and their calls can disagree. The source made the active and inactive calls. Unless noted, the call rests on the fitted dose curve; in most records, active means well fitted curve in the direction sought with a large enough effect in the repeat runs; inconclusive means weak or mixed curves; inactive means no such curve, though single readings can be large; an effect the other way counts as inactive or inconclusive.

Chain of Thyrotropin receptor (Homo sapiens) (P16473 whole entry, looked up): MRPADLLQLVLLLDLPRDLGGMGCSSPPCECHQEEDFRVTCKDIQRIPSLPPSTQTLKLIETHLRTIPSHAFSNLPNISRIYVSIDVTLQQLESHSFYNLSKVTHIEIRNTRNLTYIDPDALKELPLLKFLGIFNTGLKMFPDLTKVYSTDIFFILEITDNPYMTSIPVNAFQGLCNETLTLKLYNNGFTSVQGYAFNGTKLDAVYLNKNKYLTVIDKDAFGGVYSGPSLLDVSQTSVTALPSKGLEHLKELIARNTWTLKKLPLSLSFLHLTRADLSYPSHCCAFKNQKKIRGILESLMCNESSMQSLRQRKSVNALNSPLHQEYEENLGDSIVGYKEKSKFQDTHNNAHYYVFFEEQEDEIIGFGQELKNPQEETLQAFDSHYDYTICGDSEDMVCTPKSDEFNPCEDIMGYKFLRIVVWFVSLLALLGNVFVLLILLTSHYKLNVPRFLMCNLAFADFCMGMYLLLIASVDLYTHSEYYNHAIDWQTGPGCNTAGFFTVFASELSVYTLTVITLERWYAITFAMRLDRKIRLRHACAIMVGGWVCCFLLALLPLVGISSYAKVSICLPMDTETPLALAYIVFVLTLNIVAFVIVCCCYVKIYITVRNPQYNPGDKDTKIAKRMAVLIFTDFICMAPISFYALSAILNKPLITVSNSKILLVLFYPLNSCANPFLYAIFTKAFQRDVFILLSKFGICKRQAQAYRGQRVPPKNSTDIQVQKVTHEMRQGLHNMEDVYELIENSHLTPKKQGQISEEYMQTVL
Chain of Nuclear receptor subfamily 1 group I member 3 (Homo sapiens) (Q14994 whole entry, looked up): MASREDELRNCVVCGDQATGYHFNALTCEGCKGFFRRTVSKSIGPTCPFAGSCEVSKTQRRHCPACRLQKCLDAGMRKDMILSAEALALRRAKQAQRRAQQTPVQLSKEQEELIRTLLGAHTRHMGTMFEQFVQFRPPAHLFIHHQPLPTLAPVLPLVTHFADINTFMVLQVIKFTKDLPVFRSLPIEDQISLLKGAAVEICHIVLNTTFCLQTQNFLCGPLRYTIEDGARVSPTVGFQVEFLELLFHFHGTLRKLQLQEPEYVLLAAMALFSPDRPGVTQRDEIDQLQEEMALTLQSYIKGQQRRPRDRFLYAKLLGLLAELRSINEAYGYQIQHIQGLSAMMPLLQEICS

In the case of `NC(=O)CN1CCCC1=O`, the Potency entry in assay [1], in assay [2], in assay [3], in assay [5], in assay [7] and in [8] was “inactive” throughout. Also, the Potency result in assay [10], in [11], in assay [12], in assay [13], in assay [14] and in [15] was “inactive” each time. The Potency entry in assay [16], in assay [17] and in assay [18] was “inactive” throughout. Besides, the result in assay [4], in assay [6] and in [9] was inactive.

Take `COP(=S)(OC)SCn1nnc2ccccc2c1=O`: the Potency result in assay [1], in [2], in assay [12], in [13], in assay [14] and in assay [16] was “inactive” throughout. Also, the Potency entry in [18] and in assay [19] was “inactive” in each case. For the same compound, the Potency in assay [3] is 60 µM (active); in assay [17], 61.1 µM (active).

For `CCOP(=S)(OCC)OP(=S)(OCC)OCC`, the Potency result in assay [1], in assay [2], in assay [3], in assay [20], in [10] and in assay [12] was “inactive” in each case. Further, the Potency result in [13], in assay [14], in [15], in assay [16], in assay [17] and in assay [18] was “inactive” in each case. The Potency entry in [19] is “inactive”.

`S=c1[nH]c2ccccc2[nH]1`: the Potency result in assay [1], in assay [2], in assay [3], in [20], in assay [10] and in [12] was “inactive” throughout. For the same compound, the Potency entry in [13], in assay [15], in [16], in assay [18] and in [19] was “inactive” each time. Also, the Potency in assay [14] is 54.6 µM (active) and inactive.

As to `CCCCCCCCCCCCCl`, the Potency entry in assay [1], in [2], in [3], in assay [20], in assay [10] and in assay [11] was “inactive” throughout. Further, the Potency result in [12], in [13], in assay [16] and in [19] was “inactive” each time.

In the case of `CC[n+]1c(-c2ccccc2)c2cc(N)ccc2c2ccc(N)cc21`, the Potency result in assay [1], in [2], in [11] and in [15] was “inactive” each time. In addition, the Potency was 24.2 µM (active) and 6.68 µM (active) in assay [10]; 48.3 µM (active) in assay [12]; 30.5 µM (active) in assay [13]; 21.6 µM (active) and 13.3 µM (active) in assay [14]; 24.2 µM (active) in assay [16].

Regarding `Cl`, the Potency entry in assay [1], in assay [2], in [10], in [12], in assay [13] and in assay [16] was “inactive” throughout.

For the compound `Nc1ccc([N+](=O)[O-])cc1N`, the Potency result in [1], in assay [17] and in assay [18] was “inactive” each time. Besides, the Potency in assay [3] was 13.7 µM (active) and inactive; in assay [20], 68.5 µM (active) and 68.6 µM (active); in assay [10], 48.5 µM (active) and 24.3 µM (active); in assay [11], 79.6 µM (active); in assay [12] it was 48.5 µM (active); in assay [13], 61.1 µM (active) and 27.3 µM (active). In addition, the Potency in assay [16] was 43.2 µM (active).

Regarding `CNC(=O)CSP(=S)(OC)OC`, the Potency result in assay [1], in assay [2], in assay [10], in [12], in [13] and in assay [14] was “inactive” in each case. In addition, the Potency entry in [15], in [16] and in assay [19] was “inactive” in each case.

For the origin of these results see PubChem BioAssay (Tox21).
